Assay outcomes (PubChem)
The full list was thinned out, with hits kept by preference.
miR-122 inh: raises miR-122 sensor activity in Huh7 cells; activation, % at 12.5 µM; Huh7 psiCHECK-miR122 Renilla luciferase sensor, 48 h; AID 623901; 340,000 tested, 0.14% active;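 active = mean activation of 30% or more, with every replicate also reaching 30%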;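 also: higher luciferase signal means stronger suppression of miR-122 activity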
Hits are given with their value; 0 = inactive.

SMILES | miR-122 inh
C[C@H](CO)N1C[C@H](C)[C@H](CN(C)C(=O)c2ccncc2)Oc2cc(C#C[C@@H](C)O)ccc2S1(=O)=O | 0
C[C@H](CO)N1C[C@H](C)[C@@H](CN(C)C(=O)C2CCOCC2)Oc2cc(C#Cc3ccncc3)ccc2S1(=O)=O | 34
CCCNC(=O)N(C)C[C@@H]1Oc2ncc(C#CCC3CCCC3)cc2C(=O)N([C@@H](C)CO)C[C@H]1C | 0
COc1cccc(-c2cnc3c(c2)C(=O)N([C@H](C)CO)C[C@H](C)[C@H](CN(C)S(=O)(=O)c2ccc(C)cc2)O3)c1 | 0
COCC(=O)N(C)C[C@H]1Oc2ncc(/C=C/c3ccccc3)cc2C(=O)N([C@@H](C)CO)C[C@H]1C | 0
CCCNC(=O)N1C[C@H](C)[C@H](OC)CN(C)C(=O)c2cc(NS(=O)(=O)CC)ccc2OC[C@@H]1C | 0
CC(C)CC#Cc1cnc2c(c1)C(=O)N([C@@H](C)CO)C[C@H](C)[C@@H](CN(C)S(=O)(=O)c1ccccc1)O2 | 0
CCCNC(=O)N(C)C[C@@H]1Oc2ncc(C#C[C@@H](C)O)cc2C(=O)N([C@H](C)CO)C[C@H]1C | 0
C[C@@H]1CN([C@H](C)CO)C(=O)c2cc(/C=C/c3ccccc3)cnc2O[C@@H]1CN(C)C(=O)Cc1ccccn1 | 0
COCC#Cc1cnc2c(c1)C(=O)N([C@H](C)CO)C[C@H](C)[C@@H](CN(C)C(=O)Nc1ccccc1OC)O2 | 0
CCS(=O)(=O)Nc1ccc2c(c1)C(=O)N(C)[C@@H]1CC[C@@H](CC(=O)NCCCN3CCOCC3)O[C@H]1CO2 | 67.5
CC(C)C#Cc1ccc2c(c1)O[C@H](CN(C)Cc1ccncc1)[C@H](C)CN([C@H](C)CO)S2(=O)=O | 0
C[C@H](CO)N1C[C@H](C)[C@@H](CN(C)Cc2ccc(-c3ccccc3)cc2)Oc2ccc(NC(=O)Cc3ccccc3)cc2CC1=O | 34.8
COc1ccc(C(=O)N2C[C@@H]3[C@H](c4ccccc42)[C@H](CO)N3Cc2ccccc2Cl)cc1 | 0
O=S(=O)(c1ccc(F)cc1)N1C[C@H]2[C@@H](c3ccccc31)[C@@H](CO)N2Cc1ccc2c(c1)OCO2 | 0
C[C@@H]1CN([C@H](C)CO)C(=O)c2cc(-c3ccc(F)cc3)cnc2O[C@@H]1CN(C)C(=O)c1ccccn1 | 0
C[C@@H]1CN([C@H](C)CO)S(=O)(=O)c2ccc(C#Cc3ccc(F)cc3)cc2O[C@@H]1CN(C)S(=O)(=O)c1cn(C)cn1 | 0
C[C@H](CO)N1C[C@H](C)[C@H](CN(C)C(=O)c2cccc(F)c2)Oc2ncc(-c3cccc(F)c3)cc2C1=O | 0
CO[C@H]1CN(C)C(=O)c2cc(NC(=O)Nc3ccccc3)ccc2OC[C@@H](C)NC[C@@H]1C | 0
C[C@H](CO)N1C[C@H](C)[C@@H](CN(C)C(=O)Nc2ccccc2)Oc2ccc(NC(=O)Cc3ccccc3)cc2CC1=O | 0
C[C@H](CO)N1C[C@H](C)[C@@H](CN(C)C(=O)Nc2ccc3c(c2)OCO3)Oc2cc(C#Cc3ccccc3)ccc2S1(=O)=O | 0
COc1cccc(-c2cnc3c(c2)C(=O)N([C@H](C)CO)C[C@@H](C)[C@@H](CN(C)CC2CCOCC2)O3)c1 | 0
CC(=O)N(C)C[C@@H]1Oc2cc(C#C[C@H](C)O)ccc2S(=O)(=O)N([C@@H](C)CO)C[C@@H]1C | 0
C[C@@H]1CN([C@@H](C)CO)C(=O)c2cc(-c3ccc(F)cc3)cnc2O[C@@H]1CN(C)Cc1cccnc1 | 0
CO[C@H]1CN(C)C(=O)c2ccc(NC(=O)Nc3cccc(F)c3)cc2OC[C@@H](C)N(C)C[C@H]1C | 0
SMILES | miR-122 inh
C[C@H](CO)N1C[C@H](C)[C@@H](CN(C)C(=O)CN2CCOCC2)Oc2cc(C#Cc3cccc(F)c3)ccc2S1(=O)=O | 0
O=C(Nc1ccc(F)cc1)N1C[C@H]2[C@@H](c3ccccc31)[C@H](CO)N2C(=O)c1ccncc1 | 50.0
C[C@H]1CN([C@@H](C)CO)C(=O)c2cc(C#CC3(O)CCCC3)cnc2O[C@@H]1CN(C)C(=O)CN(C)C | 0
C[C@H](CO)N1C[C@H](C)[C@H](CN(C)Cc2ccccn2)Oc2ncc(C#Cc3ccc(F)cc3)cc2C1=O | 0
CCCN(C)C[C@@H]1Oc2cc(-c3ccc(OC)cc3)ccc2S(=O)(=O)N([C@H](C)CO)C[C@@H]1C | 0
CO[C@@H]1CN(C)C(=O)c2cc(NC(C)=O)ccc2OC[C@H](C)N(C(=O)c2ccccc2)C[C@@H]1C | 0
CNC[C@@H]1Oc2cc(C#Cc3cccc(F)c3)ccc2S(=O)(=O)N([C@@H](C)CO)C[C@H]1C | 0
CC(C)CC#Cc1ccc2c(c1)O[C@H](CN(C)C(=O)NC1CCCC1)[C@H](C)CN([C@H](C)CO)S2(=O)=O | 0
C[C@H](CO)N1C[C@H](C)[C@H](CN(C)C(=O)Nc2ccccc2)Oc2ncc(-c3ccccc3)cc2C1=O | 0
CO[C@@H]1CN(C)C(=O)c2ccc(NC(C)=O)cc2OC[C@@H](C)N(C(=O)c2ccccc2F)C[C@H]1C | 35.2
C/C=C/c1cnc2c(c1)C(=O)N([C@@H](C)CO)C[C@H](C)[C@@H](CN(C)S(=O)(=O)c1cccs1)O2 | 0
COCCNC(=O)C[C@@H]1CC[C@H]2[C@@H](COc3ccc(NC(C)=O)cc3C(=O)N2C)O1 | 0
COc1ccc(C#Cc2ccc3c(c2)O[C@H](CN(C)C(=O)CN2CCOCC2)[C@H](C)CN([C@H](C)CO)S3(=O)=O)cc1 | 50
C[C@@H]1CN([C@H](C)CO)C(=O)c2cc(C#Cc3cccc(F)c3)cnc2O[C@H]1CN(C)CC1CCOCC1 | 0
CCCNC(=O)N1[C@H](CNC(=O)c2ccc(F)cc2)[C@H](c2ccccc2)[C@@H]1CO | 41.7
O=C(Cc1cccc2ccccc12)Nc1ccc(OC(F)F)c(Cl)c1 | 0
C[C@@H]1CN([C@H](C)CO)C(=O)c2cc(-c3ccncc3)cnc2O[C@H]1CN(C)C(=O)c1ccccc1F | 0
Cn1ncc2c(O/N=C(\N)c3ccc(C(F)(F)F)cc3)ncnc21 | 33
C[C@H](CO)N1C[C@H](C)[C@@H](CN(C)Cc2ccccn2)Oc2ncc(-c3ccc(F)cc3)cc2C1=O | 0
C[C@@H]1CN([C@@H](C)CO)C(=O)c2cc(C#Cc3ccccc3F)cnc2O[C@H]1CN(C)C(=O)C1CCOCC1 | 0
Cc1ccc(-c2ccc3c(c2)O[C@H](CN(C)Cc2ccc(F)cc2)[C@@H](C)CN([C@H](C)CO)S3(=O)=O)cc1 | 0
Cc1ccc(C(=O)OCn2ncc(Cl)c(Cl)c2=O)cc1 | 74.4
O=C(c1cccnc1)N1C[C@H]2[C@@H](c3ccccc31)[C@H](CO)N2C(=O)Nc1ccccc1Cl | 40.0
Cc1ccc(C2CN(C)C3(C(=O)Nc4ccccc43)C23COc2ccccc2C3=O)cc1 (stereo not drawn) | 0
CCCNC(=O)Nc1ccc2c(c1)C(=O)N(C)[C@H]1CC[C@@H](CC(=O)NCC3CCCCC3)O[C@@H]1CO2 | 41.7
SMILES | miR-122 inh
CCCNC(=O)NC[C@@H]1[C@@H](c2ccc(C3=CCCCC3)cc2)[C@H](CO)N1C(C)=O | 0
CCCNC(=O)Nc1ccc2c(c1)OC[C@H](C)N(C)C[C@@H](C)[C@@H](OC)CN(C)C2=O | 0
COc1ccccc1-c1ccc2c(c1)O[C@H](CN(C)S(=O)(=O)c1ccc(C)cc1)[C@@H](C)CN([C@@H](C)CO)S2(=O)=O | 0
O=C(C1CC1)N1C[C@H]2[C@@H](c3ccccc31)[C@H](CO)N2C(=O)c1ccccc1F | 33
CC(C)CC#Cc1cnc2c(c1)C(=O)N([C@H](C)CO)C[C@H](C)[C@@H](CN(C)C(=O)Nc1cc(F)ccc1F)O2 | 0
COCC#Cc1cnc2c(c1)C(=O)N([C@@H](C)CO)C[C@H](C)[C@H](CN(C)C(=O)Nc1c(C)noc1C)O2 | 0
Cc1cc(C)cc(N=c2c([N+](=O)[O-])nn(-c3ccc4c(c3)OCCO4)n2O)c1 | 42.4
